Holding throughout (assay): NCI-60 one-dose screen, 48 h (100 = growth as untreated, 0 = no growth, -100 = all killed)
Settings in all cases: 10 µM unless noted

Assay [1] deals with T-47D breast.
Assay [2] relates to BT-549 breast.
Assay [3] has as its system MDA-MB-435 melanoma.
Assay [4] deals with SW-620 colon.
The subject of assay [5] is MCF7 breast.
Assay [6] deals with HCT-116 colon.
Assay [7] deals with HCC-2998 colon.
Assay [8] deals with KM12 colon.

About 83,000 compounds went through this panel and 20% of them were active in at least one assay; those are over-represented in the sample as a whole.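 Assay: single dose, 48 h. Readout: percent growth (0 = no net growth; negative = cell death). Active: <10.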 Unmarked numbers belong to inactive results. Active and inactive are the calls of the source.

This is an account of results in PubChem BioAssay (NCI).

For `C[C@@H]1N=C(c2ccc(Cl)cc2Cl)Nc2nc3ccccn3c2C1=O`, the growth in assay [1] was 64.3%; in assay [2] it was 55.6%; in assay [3], -16.6% (active); in assay [4], 25.2%; in assay [5] it was 16.8%; in assay [6], 28.1%. Further, the growth in assay [7] is 75.4%; in assay [8], 23.8%.
On to `CC(CN)[C@@H]1CC[C@]2(CO)CC[C@]3(C)[C@H](CC[C@@H]4[C@@]5(C)CCC(NCCO)C(C)(C)[C@@H]5CC[C@]43C)[C@@H]12` (some centres not stated), for which the growth in assay [1] is 77.5%; in assay [2], 64.7%; in assay [3], 31%; in assay [4] it was -60.9% (active); in assay [5] it was 3.04% (active); in assay [6], 6.92% (active). The growth in assay [7] was -26.8% (active); in assay [8], 32.6%.
For the molecule `COc1cccc(C2C(C#N)=C(N)Oc3c2ccc2ccccc32)c1` (configuration not stated), the growth in assay [1] was 69.5%; in assay [2] it was 28.3%; in assay [3], 6.77% (active); in assay [4], 30.3%; in assay [5], 10.8%; in assay [6], 5.1% (active). The growth in assay [7] was 23.6%; in assay [8], 11.9%.
As to `CN(C)CCCN(CCC1CCCCC1)CCC1CCCCC1`, the growth in assay [1] was -37.6% (active); in assay [2], 86%; in assay [3] it was -33.2% (active); in assay [4] it was 40.6%; in assay [5] it was -24.1% (active); in assay [6] it was 29%. Also, the growth is -88.1% (active) in assay [7] and 12% in assay [8].
Regarding `CC(=O)OCCOc1cc(Cl)c(Cl)cc1Cl`, the growth in assay [1] was 101%; in assay [2] it was 91.7%; in assay [3], 106%; in assay [4] it was 104%; in assay [5], 104%; in assay [6], 102%. The growth in assay [7] is 97.9%; in assay [8], 103%.
On to `O=C(Nc1cccc2c1C(=O)c1cccc(NC(=O)c3ccc(C(=O)Nc4cccc5c4C(=O)c4cccc(NC(=O)c6ccccc6)c4C5=O)cc3)c1C2=O)c1ccccc1`, for which the growth in assay [1] was 101%; in assay [2] it was 72.4%; in assay [3], 112%; in assay [4], 99.9%; in assay [5] it was 104%; in assay [6] it was 104%. Also, the growth was 101% in assay [7] and 102% in assay [8].
As to `C=C(C)[C@@H]1CCC[C@]2(C(=O)OC)CC[C@]3(C)[C@@H](CC[C@@H]4[C@@]5(C)CCCNC(C)(C)[C@@H]5CC[C@]43C)[C@@H]12`, the growth in assay [1] was 75.9%; in assay [2] it was 93.9%; in assay [3] it was 92.9%; in assay [4] it was 86.7%; in assay [5] it was 86.5%; in assay [6], 93.3%. In addition, the results for the growth in assay [7] and in assay [8] were 96.3% and 85.8%, respectively.
With `O=C(/C=C/c1cccc([N+](=O)[O-])c1)c1ccc(Nc2nc(Nc3ccc(F)cc3)nc(Nc3ccc(Cl)cc3)n2)cc1`, the growth in assay [1] was 81.4%; in assay [2], 103%; in assay [3], 102%; in assay [4], 104%; in assay [5], 67.1%; in assay [6], 97.1%. For the same molecule, the values for the growth in assay [7] and in assay [8] were 103% and 105%, respectively.
For the molecule `Cc1cc2c(C(C)C)c(O)c(O)c(/C=N/O)c2c(O)c1-c1c(C)cc2c(C(C)C)c(O)c(O)c(/C=N/O)c2c1O`, the growth in assay [1] is 10.2%; in assay [2], 23.8%; in assay [3] it was 37.4%; in assay [4], 23.2%; in assay [5], 15.3%; in assay [6], 18%. In addition, the growth in assay [7] is 16.1%; in assay [8], 26%.
As to `CN1/C(=C/C=C/c2n(Cc3ccc4ccccc4c3)c(Cl)c(Cl)[n+]2Cc2ccc3ccccc3c2)Oc2ccccc21`, the growth is -50.2% (active) in assay [1]; -84.8% (active) in assay [2]; -81.8% (active) in assay [3]; -79.9% (active) in assay [4]; -72.8% (active) in assay [5]; -82.2% (active) in assay [6]. Further, the values for the growth in assay [7] and in assay [8] were -87.6% (active) and -80.9% (active), respectively.
For the molecule `CC1(C)CC[C@]2(CO)CC[C@]3(C)C(=CC[C@@H]4[C@@]5(C)CCNCC(C)(C)[C@@H]5CC[C@]43C)[C@@H]2C1`, the growth in assay [1] is 56.3%; in assay [2] it was 90.1%; in assay [3], 41.6%; in assay [4], 21%; in assay [5], 38.6%; in assay [6], 55.5%. The growth was -60.8% (active) in assay [7] and 34.7% in assay [8].
For `C/C(=C(\c1ccc(OCCCN(C)C)cc1)c1ccc(OC(=O)Cc2ccccc2)cc1)c1ccc(Cl)cc1`, the growth in assay [1] was 51.2%; in assay [2] it was 83.9%; in assay [3] it was 57.7%; in assay [4] it was 84.6%; in assay [5] it was 23.5%; in assay [6] it was 58.3%. Also, the growth is 73.6% in assay [7] and 67.4% in assay [8].
As for `CC(C)(C#N)c1cc(C(=O)Nc2cc(Nc3ncccc3-c3ncnc4nc[nH]c34)ccc2F)cc(C(F)(F)F)c1`, the growth in assay [1] is 52%; in assay [2] it was 71%; in assay [3] it was 29.5%; in assay [4], 37.5%; in assay [5], 57.4%; in assay [6] it was 15.4%. The growth in assay [7] is 41.8%; in assay [8] it was 43.7%.
With `C(=N\Nc1nnc2n1N=C(c1ccccc1)CS2)/c1ccc(OCc2ccccc2)cc1`, the growth in assay [1] is 84.5%; in assay [2] it was 103%; in assay [3], 99.8%; in assay [4], 113%; in assay [5], 82.9%; in assay [6], 100%. For the same molecule, the figures for the growth in assay [7] and in assay [8] were 120% and 102%, respectively.
